# Screens deposited in PubChem BioAssay by The Scripps Research Institute Molecular Screening Center.
# An excerpt weighted towards active compounds, which were near 3.4% of everything screened.
# FBW7 act: human FBW7 E3 ligase activation, primary screen. Q969H0. AID 1259310. actives 0.13% (n = 650,000). AlphaScreen FBW7–phospho-cyclin E peptide binding, activator screen. normalized activity (activation), % at 26.1 µM; in the data active = normalized activity above about 1.9%;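 note: purified mutant Fbw7 with reduced substrate affinity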
# TEAD-YAP block: TEAD-YAP interaction inhibition | HEK-TIYL cells, TEAD-Gal4/YAP UAS-luciferase luminescence | inhibition, % at 9.12 µM | actives 1.4% (n = 640,000) | AID 1259422; in the data active = inhibition above about 32%;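 note: 0% = median of test compound wells and 100% = reference inhibitor wells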
# GPR151 activ: activators of human GPR151 | Q8TDV0 | PathHunter beta-arrestin GPR151 cells, luminescence | activation, % at 11.2 µM | actives 1% (n = 650,000); in the data active = activation above about 4.9%;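 note: 0% = median of compound wells and 100% = cells with positive control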
# Target sequence (Q8TDV0 whole entry, looked up): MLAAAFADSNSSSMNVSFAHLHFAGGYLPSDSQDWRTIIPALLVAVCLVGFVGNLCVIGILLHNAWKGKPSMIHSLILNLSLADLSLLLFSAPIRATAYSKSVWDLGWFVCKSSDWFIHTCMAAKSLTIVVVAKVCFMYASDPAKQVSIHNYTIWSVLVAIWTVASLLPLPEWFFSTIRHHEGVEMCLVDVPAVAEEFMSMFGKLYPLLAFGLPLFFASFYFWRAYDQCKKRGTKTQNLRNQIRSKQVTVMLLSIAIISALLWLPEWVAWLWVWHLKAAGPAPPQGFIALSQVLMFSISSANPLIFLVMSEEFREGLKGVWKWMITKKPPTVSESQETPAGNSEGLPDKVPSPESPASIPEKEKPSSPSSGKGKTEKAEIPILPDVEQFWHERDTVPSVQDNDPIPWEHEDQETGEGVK
# MITF primary: inhibitors of human MITF; AID 1259374; inhibition, % at 2.6 µM; actives 0.91% (n = 650,000); AlphaScreen MITF homodimerization, bead proximity signal; O75030; in the data active = inhibition above about 50%;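 note: 0% = vehicle wells with protein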
# An asterisk follows results filed as active.
SMILES,FBW7 act,TEAD-YAP block,GPR151 activ,MITF primary
O=C1CCCN1CCCNc1nc(-c2csc3ccccc23)nc2c1ncn2Cc1ccc(C(F)(F)F)cc1,0,-8,0,-9
N/C(=N\OC(=O)c1cccc2ccccc12)c1ccc(Cl)cc1,2.1*,-8,1,13
N#Cc1ccsc1NC(=O)c1cccc2ccccc12,0,47*,1,-5
CSc1ccccc1C(=O)Nc1nc(-c2ccccn2)cs1,-2,14,-1,28
CCc1ccc(OCC(=O)Nc2nccs2)cc1,0,86*,-3,8
COc1cc(OC)c(OC)cc1/C=C1\C(=O)NC(=S)N(c2cccc(F)c2)C1=O,0,6,-2,54*
CN(c1ccc(F)cc1)S(=O)(=O)c1ccc2[nH]cc(C(=O)NCCCN3CCOCC3)c(=O)c2c1,0,-7,2,-5
O=C(CCNc1c(N2CCCC2)c(=O)c1=O)Nc1ccc(F)cc1,0,-7,2,2
COc1ccc(-c2cncc(C(=O)Nc3ccc(NC(C)=O)cc3)c2)cc1,0,2,1,6
NC(=O)c1cccc(-c2ccnc(Nc3ccc(N4CCOCC4)cc3)n2)c1,0,-1,2,2
COc1cc(NC(=O)c2ccccc2F)c(C(=O)O)cc1OC,0,-5,-1,10
CCN1CCN(Cc2c(C(=O)N(C)CCc3ccccc3)nc3sccn23)[C@@H](C)C1=O,0,0,0,-2
COCCNC(=O)c1sc2ncnc(NCc3cccc(F)c3)c2c1C,0,0,0,-10
CN1C(=O)N(C)C(NNC(N)=S)C1NNC(N)=S (centres undefined),0,88*,1,11
Cc1cnc(Nc2ccc(-n3ccnc3)cc2)nc1N,0,-4,0,6
CCN(CC)c1cc(-c2ccccc2F)nc(-c2ccccn2)n1,0,50*,1,8
CCCN1CCN(C(=O)c2sc3nc(C)nc(N(C)c4ccc(C(C)C)cc4)c3c2C)CC1,0,3,0,3
O=C(NN1CCOCC1)c1cc(Br)ccc1Cl,0,-6,0,15
COC(=O)Cc1nc(NCc2ccccc2)c2c(C)c(C)sc2n1,1,67*,1,8
COc1ccc2ccccc2c1C1N(c2ccccc2)CCN1c1ccccc1,0,-13,0,5
COc1ccc(NS(=O)(=O)c2ccc(F)cc2)c(OC)c1,0,15,0,8
COc1ccc(-c2nnc(NC(=O)c3cccs3)s2)cc1,0,3,0,2
O=C(Nc1ccc2nc3n(c(=O)c2c1)CCCCC3)c1c(F)ccc([N+](=O)[O-])c1F,0,36*,0,9
Cc1nn(-c2ccccc2)c(Cl)c1C(=O)Nc1ccc(C(=O)NCc2cccnc2)cc1,0,39*,-1,25
COc1ccc(CN2C3CCC2CC(NC(=O)c2cccc(Cl)c2)C3)cc1 (centres undefined),0,7,1,4
SMILES,FBW7 act,TEAD-YAP block,GPR151 activ,MITF primary
CCOC(=O)c1c(C)n(C(=O)c2ccco2)c(=O)n1C(=O)c1ccco1,1,7,2,16
CN1C(=O)/C(=C/c2cc(Cl)ccc2O)NC1=S,0,62*,2,-7
COc1cccc(/C=N\NC(=O)c2n[nH]c3c2CCCC3)c1OC,1,-21,-1,-15
O=C(Nc1ccc2sccc2c1)c1ccc2c(c1)OCO2,0,72*,-7,-8
CCOC(=O)C1CCN(C(=O)COc2ccc(C(C)(C)C)cc2)CC1,0,60*,0,-4
COc1ccc(S(=O)(=O)Nc2cc3c4c(oc3cc2C)CCCC4=O)cc1,0,55*,1,1
Cc1cccc(-n2ncc3c(N4CCCCCC4)ncnc32)c1,0,74*,-5,-4
COc1ccc(C2CC(=O)C3=C(C2)NC(C)=C(C(=O)OC(C)C)C3c2ccc(SC)cc2)cc1OC (centres undefined),0,14,0,-1
CCCC(=O)NC(c1ccco1)c1c(O)ccc2ccccc12 (centres undefined),0,1,-1,11
CC1CCCN(c2ncnc3c2cnn3-c2ccccc2)C1 (centres undefined),0,84*,-1,-8
Cc1c(C(=O)N/N=C/c2ccc(O)cc2O)nnn1-c1nonc1N,-1,75*,2,33
O=C(Oc1ccccc1NC1=NS(=O)(=O)c2ccccc21)c1ccccc1Cl,0,60*,2,13
CN(C)CCOc1cc(-c2cn[nH]c2)cc2sc(C3COc4ccccc4C3)nc12 (centres undefined),0,4,-1,24
COC1CC(NC(=O)c2cnc(N3CCN(c4ncccn4)CC3)c3ccccc23)CC(OC)C1OC (centres undefined),0,72*,2,-3
CCOCCOC(=O)c1[nH]c2c(c1C)C(=O)CC(c1ccc(OC)c(OC)c1)C2 (centres undefined),0,21,0,9
CCN(CC)S(=O)(=O)c1cc(C(=O)Oc2cccc(NC(=O)c3ccc([N+](=O)[O-])cc3)c2)ccc1C,0,36*,-1,6
CCN(C(=O)Cn1cnc2ccccc21)c1cccc2ccccc12,0,14,1,-1
COCCN1C(C)=CC(=C2C(=O)NC(=S)NC2=O)C=C1C(F)(F)F,0,45*,0,2
Cc1cc(OCC(=O)Nc2ccc3oc(-c4ccc(C(C)(C)C)cc4)nc3c2)ccc1Cl,0,2,-1,8
O=C(Nc1ccc(-c2ccccc2)cc1)c1ccc(C(=O)Nc2ccc(-c3ccccc3)cc2)cc1,0,2,0,8
Cc1ccc(NC(=O)CCc2nc3cccnc3n2Cc2cccs2)cc1,0,-2,4,0
Cc1ccc(NC(=O)/C=C\C(=O)O)cc1,0,-3,0,-1
Cc1cc(NC(=O)CSc2nc3ccccc3c3nc(CCc4c[nH]c5ccccc45)nn23)n[nH]1,0,61*,1,-10
COc1cc(C(=O)N/N=C/c2cccc(OC(=O)N3CCOCC3)c2)cc(OC)c1OC,0,58*,2,19
CC(=O)N1CCOc2cc(S(=O)(=O)N3CCCc4ccccc43)ccc21,0,7,1,4
SMILES,FBW7 act,TEAD-YAP block,GPR151 activ,MITF primary
Cc1ccc2c(c1)Cc1nc3ccccc3nc1-2,0,65*,-10,-1
CCOc1ccc(N/C=C/C(=O)c2ccc(OC)cc2)c([N+](=O)[O-])c1,0,43*,0,-4
Cc1ccc(C)c(C(Nc2ccccn2)c2ccc3cccnc3c2O)c1 (centres undefined),-1,76*,-1,13
O=C(Cc1nc2ccccc2s1)c1ccccc1,0,-50,0,-4
Cn1c(=O)c2[nH]c([N+](=O)[O-])nc2n(C)c1=O,0,3,1,4
CC(C)c1ccc(OCC(=O)OCCN2C(=O)c3ccccc3C2=O)cc1,0,3,0,4
COc1ccc(C2=Nn3c(nnc3-c3cccc(F)c3)SC2)cc1,1,64*,-1,8
